# Only some compounds are listed: those with a hit (about 4.2% of all), similar ones and a draw of the others.
# SW480 rerep: inducers of DNA re-replication in SW480 colon cancer cells. SW480 DNA re-replication, Hoechst DNA content imaging, 48 h. Potency, µM (titrated, usually from 46.1 µM), for the others: top-dose re-replication activation, hits mostly activators. 1.8% of 340,000 active. AID 624297; note: % of control where 0% means no effect; nearly all actives have a fitted effect of over 55% in size
#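 Image-based DNA-content assay: after two days of treatment, nuclei were labelled with the DNA dye Hoechst and imaged, and hits were compounds raising the count of nuclei showing high fluorescence intensity.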
# AT treatment: potential ataxia-telangiectasia treatment; F2112 A-T fibroblasts, KAP-1 phosphorylation AlphaLISA; neocarzinostatin DNA damage 30 min before lysis; Potency, µM (top dose mostly 57.5 µM), inactives show top-dose activation, hits mostly activators; AID 485349; 0.19% of 320,000 active; note: % of control where 0% means no effect; nearly all actives have a fitted effect of over 45% in size
#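 ATM-like activity read as KAP-1 phosphorylation via AlphaLISA donor/acceptor antibody pairs after lysis and 6 hr at 25C. Cells were ATM-null patient fibroblasts (F2112, hTERT), dosed 60 min, then exposed to the DSB inducer NCS for 30 min.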
# a7 integrin act: activators of alpha7 integrin expression for muscular dystrophy; Potency, µM (doses to about 38.3 µM), without a hit: at the highest dose activation, most hits filed as activators; 0.064% of 350,000 active; alpha7betagal myoblasts, beta-gal FDG fluorescence, 48 h;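 note: 100% = response of the positive control SU9516; nearly all actives have a fitted effect of over 60% in size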
#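 Alpha7betagal+/- myoblasts (passage 13) were plated 16-24 hr, then exposed to compounds (1:260 dilution of DMSO stock) for 48 hours at 37C. After MPER lysis, β-galactosidase reporter activity was read as FDG fluorescence (ex 480/em 540) after 30 minutes.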
# Mito fusion act: blocks mitochondrial division or promotes mitochondrial fusion; S. cerevisiae fusion-defective mutant growth rescue, CellTiterGlo 48 h; Potency, µM (top dose mostly 46.1 µM), for inactives: at the highest dose growth rescue (activation), actives largely listed as activators; 0.23% of 320,000 active; AID 485298; note: % of control where 0% means no effect; nearly all actives have a fitted effect of over 45% in size
#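 Read-out: ATP-based luminescence (CellTiterGlo, 10 min ambient) reporting growth of fusion-defective ts yeast after 48 hours at 37C on glycerol/ethanol YPEG medium in the presence of compound.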
# MCF10A rereplic: induces DNA re-replication in MCF 10a normal breast cells | MCF 10A DNA re-replication, Hoechst nuclear intensity, 48 h | Potency, µM (doses to about 46.1 µM), without a hit: at the top dose activity, positive = re-replication, actives largely listed as activators | 2.9% of 350,000 active; note: % of control where 0% means no effect; nearly all actives have a fitted effect of over 50% in size
# Active calls of the source: *; ? = inconclusive; . = no result given; ! = a repeat was not active; [ ] = another dose, or the depositor's remark. Calls come from the whole dose curve; as a rule, active = well fitted activation curve with a large enough effect; inconclusive = small, poorly fitted or top-dose-only effect; inactive = no such curve, though single readings can be large or run the other way. Potency is the fitted concentration of half-maximal effect.
SMILES,SW480 rerep,AT treatment,a7 integrin act,Mito fusion act,MCF10A rereplic
Cc1cccc(NC2=C/C(=N/S(=O)(=O)c3cccs3)c3ccccc3C2=O)c1,?,27%,-31%,0%,2.9µM*
Cc1onc(-c2c(F)cccc2Cl)c1C(=O)OCc1nnc(-c2ccccc2)o1,-11%,11%,-2%,22%,14%
CCc1cc(C(=O)Nc2nc(-c3ccccn3)cs2)sc1C,22%,7%,6%,29%,-9%
Oc1c(Cl)cc(CN2CCOCC2)c2cccnc12,?,2%,-50%,?,12µM*
O=C1C(=O)c2c(C(=O)c3ccccc3)coc2-c2ccccc21,?,.,-58%,-6%,21µM*
O=C(Nc1nncs1)c1cc(-c2ccco2)nc2ccccc12,0%,2%,-1%,.,1%
CCOc1cc(/C=N/NC(=O)c2nnn(-c3nonc3N)c2C)ccc1OCc1ccc(C)cc1,.,.,-7%,.,.
COc1ccc(C(CNC(=O)Cc2cc(OC)c(OC)c(OC)c2)N2CCCC2)cc1 (stereo not drawn),1%,6%,-23%,-1%,-2%
COc1ccc(C(=O)c2ccc(OC)c(OC)c2)cc1OC,6%,0%,-19%,4%,12%
COc1ccc2c(c1)[C@H]1[C@H](CO2)[C@H](c2ccccc2)[C@]2(C)C(=O)Nc3cc(Cl)ccc3C(=O)N12,?,-10%,-21%,18%,16µM*
COc1ccc(/C=N/Nc2cc(C)nc3ccc(OC)cc23)c(OC)c1,23µM*,-4%,-41%,-2%,?
Cc1cccc(OCC(=O)N/N=C/c2ccc3c(c2)OCO3)c1,4%,3%,4%,10%,-47%
CN(C)CCNc1nc(-c2ccccc2)c2c(c1C#N)CC(C)(C)OC2,2%,.,-13%,-3%,5%
C=CCc1cccc(C=NNC(=O)CN2CCN(Cc3ccccc3)CC2)c1O,.,.,.,4%,.
COc1ccc(CN2C(=O)C(CC(=O)NCCc3ccccn3)CC(C(=O)N(C)C)=C2C)cc1 (stereo not drawn),.,.,-10%,.,.
CC[C@@H]1C(c2ccc(F)cc2)=NN(c2ccccc2)[C@H]1C(=O)N1CCOC1=O,16%,8%,-6%,.,?
COc1ccc(-n2c(=S)[nH]c3ccccc3c2=S)cc1,5%,2.8µM*,-18%,-9%,13%
CC(=O)Oc1ccccc1C(=O)C=Cc1cccc([N+](=O)[O-])c1,?,.,-44%,.,5.8µM*
O=c1c([N+](=O)[O-])c(N2CCCC2)c2ccccc2n1-c1ccccc1,17%[1.84 µM],9%,-3%,9%,8%
Clc1ccc(Cn2c(/C=C/c3ccco3)nc3ccccc32)cc1,16%,0%,0%,?,21µM*
Cc1cc(C)c(S(=O)(=O)N2CCN(C(=O)c3ccc(-n4nc(C)c(Cl)c4C)cc3)CC2)c(C)c1,-11%,.,12%,.,6%
CCCCCCCCCCCC[n+]1ccc2ccccc2c1,?,.,.,.,55%
Cc1ccc(C)c(CSc2nc3[nH]ncc3c(=O)[nH]2)c1,3.7µM*,-16%,6%,14%,?
Cc1ccc2nc(Cl)c3cc(C(=O)N(CCN(C)C)Cc4ccco4)sc3c2c1,?,-1%,-44%,0%,16µM*
COc1cc2c(-c3ccc(O)cc3)nc3c(c(C)nn3-c3ccccc3)c2cc1OC,?,-6%,-55%,15%,15µM*
SMILES,SW480 rerep,AT treatment,a7 integrin act,Mito fusion act,MCF10A rereplic
CCCc1ccc(OCC(O)CN2CCCC2)cc1 (stereo not drawn),-2%,-10%,-48%,-2%,15µM*
O=C1c2cccc3c(N4CCCCC4)ccc(c23)C(=O)N1c1ccc(O)cc1,12µM*,6%,-28%,24%,5.8µM*
Cc1cccn2c(=O)c(C=NCc3ccccc3)c(NCCO)nc12,-1%,4%,-14%,-1%,2%
Cc1nn(-c2ccccc2)c(Cl)c1/C=N/NC(=O)CCNc1n[nH]c(=O)[nH]c1=O,-42%,20µM*,4%,-2%,18%
N#C/C(=C\c1c(Cl)cccc1Cl)c1nn(-c2ccccc2)c(-n2cccc2)c1C#N,-7%,3%,-8%,7%,16µM*
CN(CC(O)CON=C1c2ccccc2-c2ccccc21)S(=O)(=O)c1ccc(Br)cc1 (stereo not drawn),?,5%,-50%,?,16µM*
Cc1c(C(=O)OCCOC(C)C)[nH]c2c1C(=O)CC(c1ccco1)C2 (stereo not drawn),1.5µM*,8%,0%,11%,?
CCCn1c(N)c(C(=O)CSc2nc3ncc(Cl)cc3[nH]2)c(=O)[nH]c1=O,?,7%,0%,-4%,-1%
CCN(CC)CC#CCC(O)(c1ccccc1)C1CCCCC1 (stereo not drawn),18%,3%,-35%,-4%,?
Cc1ccc(NC(=O)c2ccc([N+](=O)[O-])o2)cc1S(=O)(=O)N1CCOCC1,1.5µM*,1%,-51%,17%,2.1µM*
Cc1ccc(S(=O)(=O)N2CCN(C(=O)COC(=O)COc3cccc4c3OC(C)(C)C4)CC2)cc1,-3%,0%,10%,-9%,1%
O=C(C=Cc1ccccc1)CC(c1ccccc1)N1CCOCC1 (stereo not drawn),3.7µM*,.,-63%,.,3.7µM*
Cc1ccc(NS(=O)(=O)c2ccc(NS(=O)(=O)c3cccs3)cc2)cc1,1%,3%,-31%,-1%,?
CN(C)c1ccc(/C=C/c2ccc3ccccc3n2)cc1,23µM*,30%,1%,-43%,5.2µM*
Cc1cc(O)ccc1N/C=C(\C#N)c1nc2ccccc2o1,?,2%,-11%,4%,18µM*
CCCC1(c2ccccc2)NC(=O)N(C/C=C/Cl)C1=O (stereo not drawn),-6%,-1%,15%,6%,0%
Cc1ccc(S(=O)(=O)N2CCN(CC(=O)N/N=C\c3ccc(Cl)c([N+](=O)[O-])c3)CC2)cc1,.,-8%,-22%,4%,5%
CCCCNC(=O)c1cc2c(=O)n3cccc(C)c3nc2n(CCN2CCOCC2)c1=N,?,-1%,4%,4%,?
CCNc1ccc(Br)cc(C(=O)/C=C/c2ccc(Cl)cc2)c1=O,?,4%,-38%,13µM*,13µM*
C[C@@]12C(=O)Nc3ccc(Cl)cc3C(=O)N1[C@H]1c3cc(Br)ccc3OC[C@@H]1[C@@H]2c1ccccc1,16µM*,1%,-3%,.,1%
CCOC(=O)c1cnc2c(C)cc(Cl)cc2c1NCCCN1CCOCC1,0%,-2%,-10%,-1%,23µM*
CC(=O)N[C@H](C(=O)N[C@@H](C)C(=O)N[C@H](C#N)CC(=O)O)C(C)C,.,17%,.,-3%,.
